This is part of a sample that, as a whole, favours compounds with a hit. Of some 79,000 tested, about 15% had one in any assay. Calls of active or inactive are those of the source. No stated cut-off is given here; in the data, active means growth inhibition above about 70%; inactive means the rest.
Experiment: NCI Yeast Anticancer Drug Screen. Data for the wt1 strain (AID 149);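 further: 0% = growth of vehicle-treated wt1 cultures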
Conditions: S. cerevisiae wt1 strain (SPY 50644) growth inhibition, active compounds read high
Procedure: Growth inhibition of yeast strains with defined genetic alterations is measured as a screen for potential anti-cancer activity. Selected strains with alterations in DNA damage repair or cell cycle control were exposed to compounds and growth inhibition was measured relative to vehicle treated controls. The strain used in this assay is wt1

Measured: growth inhibition

c1ccc2c(c1)sc1nc3ccncc3nc12
inactive: at 1.2 µM 0% | at 3.7 µM 13% | at 11.0 µM 21% | at 33.0 µM 20% | at 100.0 µM 29%

CC(=O)Cc1ccc[cH-]1.[Fe+2].c1cc[cH-]c1
inactive: at 1.2 µM 1% | at 3.7 µM 2% | at 11.0 µM 14% | at 33.0 µM 10% | at 100.0 µM 7%

CCS(=O)(=O)c1ccc(/C=C/C=N/NC(=S)NCC(C)C)cc1
inactive: at 1.2 µM 0% | at 3.7 µM -3% | at 11.0 µM 5% | at 33.0 µM -4% | at 100.0 µM 4%

[O-][n+]1c2ccc(O)cc2nc2ccc(Cl)cc21
inactive: at 1.2 µM 4% | at 3.7 µM 9% | at 11.0 µM 23% | at 33.0 µM 34% | at 100.0 µM 53%

CCCCc1cc(O)ccc1O
inactive: at 1.2 µM -2% | at 3.7 µM -2% | at 11.0 µM 0% | at 33.0 µM 3% | at 100.0 µM 1%

O=c1ssc2ncccc12
inactive: at 1.2 µM 2% | at 3.7 µM -2% | at 11.0 µM 11% | at 33.0 µM 47%
active: at 100.0 µM 97%

[O-][n+]1c2ccc(O)cc2nc2ccc(Br)cc21
inactive: at 1.2 µM 1% | at 3.7 µM 14% | at 11.0 µM 22% | at 33.0 µM 45% | at 100.0 µM 67%

CC(C)(C)c1nc2c(o1)C(=O)c1ccccc1C2=O
inactive: at 1.2 µM -30% | at 3.7 µM -20% | at 11.0 µM -5% | at 33.0 µM 63%
active: at 100.0 µM 95%
